# Tests used:
# [1] = biological target: Tyrosine-protein kinase SYK (Homo sapiens) (UniProt P43405); conditions: at 10 µM
# [2] = biological target: T1, Mitogen-activated protein kinase kinase kinase 7 (Homo sapiens) (UniProt O43318); conditions: at 1 µM
# T1 sequence (whole entry): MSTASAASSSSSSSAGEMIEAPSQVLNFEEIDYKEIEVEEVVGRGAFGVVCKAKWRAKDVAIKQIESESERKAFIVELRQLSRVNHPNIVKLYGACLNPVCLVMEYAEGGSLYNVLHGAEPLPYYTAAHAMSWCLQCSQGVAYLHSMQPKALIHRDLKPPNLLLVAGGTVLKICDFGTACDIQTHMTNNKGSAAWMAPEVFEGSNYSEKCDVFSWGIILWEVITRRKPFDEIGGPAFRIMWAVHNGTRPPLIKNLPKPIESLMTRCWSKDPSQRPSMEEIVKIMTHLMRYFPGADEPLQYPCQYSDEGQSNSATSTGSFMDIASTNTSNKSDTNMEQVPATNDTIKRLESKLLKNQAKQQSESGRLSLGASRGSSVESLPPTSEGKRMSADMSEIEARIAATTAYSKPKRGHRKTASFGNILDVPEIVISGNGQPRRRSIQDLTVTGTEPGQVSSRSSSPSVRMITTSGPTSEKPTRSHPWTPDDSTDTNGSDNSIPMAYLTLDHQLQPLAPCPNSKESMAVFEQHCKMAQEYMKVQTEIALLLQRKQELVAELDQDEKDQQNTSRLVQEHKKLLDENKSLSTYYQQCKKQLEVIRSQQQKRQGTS
# [3] = biological target: T1, Mitogen-activated protein kinase kinase kinase 7 (Homo sapiens); conditions: at 10 µM
# [4] = biological target: T2, Serine/threonine-protein kinase TAO1 (Homo sapiens) (UniProt Q7L7X3); conditions: at 1 µM
# T2 sequence (whole entry): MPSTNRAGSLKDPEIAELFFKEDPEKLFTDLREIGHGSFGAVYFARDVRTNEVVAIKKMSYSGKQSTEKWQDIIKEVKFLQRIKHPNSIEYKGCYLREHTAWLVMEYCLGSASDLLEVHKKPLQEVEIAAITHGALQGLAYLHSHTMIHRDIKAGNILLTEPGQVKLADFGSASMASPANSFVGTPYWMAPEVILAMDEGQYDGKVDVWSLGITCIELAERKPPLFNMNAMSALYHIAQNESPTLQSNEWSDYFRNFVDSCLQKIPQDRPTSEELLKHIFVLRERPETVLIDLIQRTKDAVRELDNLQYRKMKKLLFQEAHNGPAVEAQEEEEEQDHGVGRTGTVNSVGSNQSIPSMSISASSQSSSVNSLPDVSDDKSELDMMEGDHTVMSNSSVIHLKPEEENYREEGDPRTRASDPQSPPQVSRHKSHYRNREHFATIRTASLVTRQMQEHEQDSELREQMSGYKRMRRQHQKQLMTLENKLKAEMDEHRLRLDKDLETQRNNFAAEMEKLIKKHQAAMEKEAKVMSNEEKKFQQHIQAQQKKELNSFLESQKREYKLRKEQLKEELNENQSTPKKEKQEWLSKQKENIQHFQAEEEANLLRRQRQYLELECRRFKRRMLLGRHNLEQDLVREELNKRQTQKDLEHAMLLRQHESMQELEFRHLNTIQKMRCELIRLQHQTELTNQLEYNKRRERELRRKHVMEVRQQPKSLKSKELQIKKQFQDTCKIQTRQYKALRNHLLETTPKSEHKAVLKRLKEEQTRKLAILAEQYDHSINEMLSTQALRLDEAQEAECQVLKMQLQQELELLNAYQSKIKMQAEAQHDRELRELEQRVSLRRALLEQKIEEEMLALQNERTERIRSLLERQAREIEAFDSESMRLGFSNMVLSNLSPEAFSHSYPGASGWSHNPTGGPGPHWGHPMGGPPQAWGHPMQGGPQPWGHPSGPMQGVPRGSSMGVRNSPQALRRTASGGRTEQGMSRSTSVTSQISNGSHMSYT
# [5] = biological target: T2, Serine/threonine-protein kinase TAO1 (Homo sapiens); conditions: at 10 µM
# [6] = biological target: T3, Serine/threonine-protein kinase TAO3 (Homo sapiens) (UniProt Q9H2K8); conditions: at 1 µM
# T3 sequence (whole entry): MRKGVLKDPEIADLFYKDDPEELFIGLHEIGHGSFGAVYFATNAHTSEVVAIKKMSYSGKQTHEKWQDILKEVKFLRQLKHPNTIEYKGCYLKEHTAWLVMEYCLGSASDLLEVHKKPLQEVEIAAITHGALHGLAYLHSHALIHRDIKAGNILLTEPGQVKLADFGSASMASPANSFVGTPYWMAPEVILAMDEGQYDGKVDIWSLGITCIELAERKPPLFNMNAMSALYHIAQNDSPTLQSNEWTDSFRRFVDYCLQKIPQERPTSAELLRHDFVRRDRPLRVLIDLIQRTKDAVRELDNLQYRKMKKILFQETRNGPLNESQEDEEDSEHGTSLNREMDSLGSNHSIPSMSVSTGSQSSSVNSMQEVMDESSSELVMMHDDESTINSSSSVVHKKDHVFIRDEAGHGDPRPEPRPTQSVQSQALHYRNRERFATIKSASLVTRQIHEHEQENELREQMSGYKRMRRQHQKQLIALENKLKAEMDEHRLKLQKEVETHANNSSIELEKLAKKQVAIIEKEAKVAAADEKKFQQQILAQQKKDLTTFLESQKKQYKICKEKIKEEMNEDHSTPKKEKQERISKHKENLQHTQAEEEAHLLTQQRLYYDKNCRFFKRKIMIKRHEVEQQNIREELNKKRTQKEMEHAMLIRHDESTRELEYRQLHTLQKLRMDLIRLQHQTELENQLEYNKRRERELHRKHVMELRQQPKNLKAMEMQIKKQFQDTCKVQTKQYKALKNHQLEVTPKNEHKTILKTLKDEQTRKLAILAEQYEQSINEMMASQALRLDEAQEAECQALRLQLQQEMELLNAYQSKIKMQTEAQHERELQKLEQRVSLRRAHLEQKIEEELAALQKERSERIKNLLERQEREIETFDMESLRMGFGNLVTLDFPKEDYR
# [7] = biological target: T3, Serine/threonine-protein kinase TAO3 (Homo sapiens); conditions: at 10 µM
# [8] = biological target: T4, Serine/threonine-protein kinase TBK1 (Homo sapiens) (UniProt Q9UHD2); conditions: at 1 µM
# T4 sequence (whole entry): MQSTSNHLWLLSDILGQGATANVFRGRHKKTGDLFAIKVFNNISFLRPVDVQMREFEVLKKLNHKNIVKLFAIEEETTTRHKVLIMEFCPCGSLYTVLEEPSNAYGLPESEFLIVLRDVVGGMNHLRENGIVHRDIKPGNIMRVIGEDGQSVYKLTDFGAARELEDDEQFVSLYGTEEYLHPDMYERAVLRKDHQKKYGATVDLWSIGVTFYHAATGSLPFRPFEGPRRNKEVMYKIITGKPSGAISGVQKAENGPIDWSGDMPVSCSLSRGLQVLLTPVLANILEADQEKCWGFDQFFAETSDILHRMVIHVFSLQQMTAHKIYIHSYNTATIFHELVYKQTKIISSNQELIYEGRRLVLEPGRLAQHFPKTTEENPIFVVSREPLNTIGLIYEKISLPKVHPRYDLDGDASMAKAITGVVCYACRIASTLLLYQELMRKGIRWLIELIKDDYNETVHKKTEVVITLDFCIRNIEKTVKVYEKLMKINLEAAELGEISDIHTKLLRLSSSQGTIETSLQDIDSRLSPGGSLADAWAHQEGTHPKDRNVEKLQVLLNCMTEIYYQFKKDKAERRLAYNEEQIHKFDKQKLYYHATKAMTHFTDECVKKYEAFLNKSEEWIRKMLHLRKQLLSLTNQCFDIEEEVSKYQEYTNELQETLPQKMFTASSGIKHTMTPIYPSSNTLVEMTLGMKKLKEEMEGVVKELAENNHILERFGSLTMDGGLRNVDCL
# [9] = biological target: T5, Serine/threonine-protein kinase TAO2 (Homo sapiens) (UniProt Q9UL54); conditions: at 1 µM
# T5 sequence (whole entry): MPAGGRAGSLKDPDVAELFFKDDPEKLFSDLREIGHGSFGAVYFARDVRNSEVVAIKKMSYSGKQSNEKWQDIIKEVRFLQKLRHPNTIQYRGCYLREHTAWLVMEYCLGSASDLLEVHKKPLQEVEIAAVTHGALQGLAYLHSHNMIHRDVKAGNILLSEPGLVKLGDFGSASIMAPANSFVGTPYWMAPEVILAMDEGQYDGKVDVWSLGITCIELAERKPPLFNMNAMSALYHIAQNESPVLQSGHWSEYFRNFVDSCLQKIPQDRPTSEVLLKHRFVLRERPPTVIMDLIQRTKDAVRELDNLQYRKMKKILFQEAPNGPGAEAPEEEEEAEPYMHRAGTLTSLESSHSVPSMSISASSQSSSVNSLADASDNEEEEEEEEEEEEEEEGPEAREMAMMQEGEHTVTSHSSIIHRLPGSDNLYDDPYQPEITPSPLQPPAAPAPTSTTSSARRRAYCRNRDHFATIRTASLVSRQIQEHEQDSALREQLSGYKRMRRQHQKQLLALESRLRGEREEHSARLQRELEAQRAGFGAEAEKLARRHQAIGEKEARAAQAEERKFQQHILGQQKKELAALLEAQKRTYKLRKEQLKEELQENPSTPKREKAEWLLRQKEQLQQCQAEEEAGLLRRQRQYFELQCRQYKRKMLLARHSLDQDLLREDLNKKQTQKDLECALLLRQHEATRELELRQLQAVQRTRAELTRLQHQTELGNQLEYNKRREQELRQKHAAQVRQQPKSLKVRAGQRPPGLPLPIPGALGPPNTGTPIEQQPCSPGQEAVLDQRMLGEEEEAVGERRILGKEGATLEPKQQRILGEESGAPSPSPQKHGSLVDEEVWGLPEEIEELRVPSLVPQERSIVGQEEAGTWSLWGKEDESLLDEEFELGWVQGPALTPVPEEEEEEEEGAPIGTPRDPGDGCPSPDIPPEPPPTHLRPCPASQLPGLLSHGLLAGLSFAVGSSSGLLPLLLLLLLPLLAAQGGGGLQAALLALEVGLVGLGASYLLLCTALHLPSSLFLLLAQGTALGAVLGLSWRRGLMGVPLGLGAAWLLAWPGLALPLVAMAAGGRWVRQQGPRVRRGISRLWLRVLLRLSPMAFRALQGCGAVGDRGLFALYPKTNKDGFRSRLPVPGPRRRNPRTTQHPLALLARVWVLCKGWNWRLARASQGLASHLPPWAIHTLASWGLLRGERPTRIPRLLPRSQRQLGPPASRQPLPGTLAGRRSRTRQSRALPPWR
# [10] = biological target: T5, Serine/threonine-protein kinase TAO2 (Homo sapiens); conditions: at 10 µM
Compound,residual activity [1] [%],residual activity [2] [%],residual activity [3] [%],residual activity [4] [%],residual activity [5] [%],residual activity [6] [%],residual activity [7] [%],residual activity [8] [%],residual activity [9] [%],residual activity [10] [%]
CCN(CC)CCNC(=O)c1c(C)[nH]c(/C=C2\C(=O)Nc3ccc(Cl)cc32)c1C,33,4,-3,71,18,79,24,15,,
O=C1NC(=O)c2c1c1c3ccccc3[nH]c1n1cncc21,25,55,30,,,69,63,53,88,69
NCCNc1ncc(C(N)=O)c(Nc2cccc(C(F)(F)F)c2)n1,0,78,25,78,28,73,32,79,,
O=C(c1cc2cc(O)ccc2[nH]1)c1cc2cc(O)ccc2[nH]1,46,62,23,70,28,66,22,16,80,32
O=C1NC(=O)C(c2c[nH]c3ccccc23)=C1c1c[nH]c2ccccc12,82,,75,,,69,26,70,82,35
c1ccc(-c2cnc(Nc3ccc(OCCN4CCCC4)cc3)s2)cc1,72,,74,82,28,82,27,70,81,21

# From ChEMBL document CHEMBL2218924, “A broad activity screen in support of a chemogenomic map for kinase signalling research and drug discovery” (Biochem J, 2013)
